According to PubChem BioAssay:
Activity calls are given as the source filed them.

Columns and labels:
Albumin (Bos taurus) = Albumin (Bos taurus) (UniProt P02769); assay: compounds binding labelled BSA control protein – biochemical, small-molecule microarray, Alexa647 label, 635/667 nm fluorescence, artefact control for SMM control protein annotation, profiling panel (AID 1118); conditions: BSA-A647 binding, fluorescence 635 nm, higher = more signal;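 note: score merges 667 nm emission intensity and signal-to-noise per printed compound spot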
Sequence of Albumin (Bos taurus) (P02769 whole entry, looked up): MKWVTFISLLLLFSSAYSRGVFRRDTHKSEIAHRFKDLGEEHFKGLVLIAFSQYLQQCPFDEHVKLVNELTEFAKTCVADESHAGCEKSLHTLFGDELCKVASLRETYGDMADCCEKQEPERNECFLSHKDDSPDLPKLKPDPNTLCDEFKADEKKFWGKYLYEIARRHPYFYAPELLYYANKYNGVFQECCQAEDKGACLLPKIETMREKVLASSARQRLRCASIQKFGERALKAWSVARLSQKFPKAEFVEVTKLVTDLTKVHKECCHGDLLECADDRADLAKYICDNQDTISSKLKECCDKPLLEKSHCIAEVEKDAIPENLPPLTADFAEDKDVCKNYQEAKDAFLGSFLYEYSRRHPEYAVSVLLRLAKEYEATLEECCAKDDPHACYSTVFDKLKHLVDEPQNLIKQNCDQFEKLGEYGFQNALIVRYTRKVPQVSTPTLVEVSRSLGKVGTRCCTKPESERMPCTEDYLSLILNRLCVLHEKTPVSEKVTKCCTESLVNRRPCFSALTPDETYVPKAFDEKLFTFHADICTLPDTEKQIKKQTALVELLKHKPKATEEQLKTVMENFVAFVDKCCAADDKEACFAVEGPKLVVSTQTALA

[1] = probe aXIP binding to arrayed compounds – biochemical, NeuroSMM set, 635/667 nm fluorescence, primary screen (AID 1119); conditions: small-molecule microarray, higher = more signal, called active from +8 up or from −8 down;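 note: probe is the protein aXip251-270 applied at 1 µg/mL to compound-printed slides; binding of probe to printed compounds measured as 667 nm fluorescence plus signal to noise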
[2] = probe aNOTCH3 binding on compound microarray – biochemical, small-molecule microarray, 635/667 nm fluorescence, primary screen (AID 1120); conditions: higher = more signal;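 note: probe is a biotin-tagged antibody raised against NOTCH3 rather than NOTCH3 protein; score merges spot fluorescence near 667 nm with spot signal to noise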
[3] = probe aNOTCH2 binding on compound microarray – biochemical, small-molecule microarray, 635/667 nm fluorescence, primary screen (AID 1121); conditions: higher = more signal;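 note: score merges feature fluorescence read at 667 nm with its signal to noise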
[4] = biological target: Carbonic anhydrase 2 (Homo sapiens) (UniProt P00918); assay: compounds binding carbonic anhydrase 2 – biochemical, small-molecule microarray, Alexa647-labelled CAII, profiling panel (AID 1122); conditions: CAII-A647 binding fluorescence, higher = more signal
[5] = COS7 lysate on small-molecule microarray, probe aHis, 635 nm (AID 1123); conditions: COS7 cell lysate, fluorescence, higher = more signal;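 note: z-score combines 667nm fluorescence intensity with signal-to-noise per printed compound spot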
[6] = probe aLAP1 signal on lysate-treated microarray – cell lysate, small-molecule microarray, COS7 lysate, primary screen (AID 1124); conditions: probe aLAP1, fluorescence, higher = more signal;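 note: lysate comes from COS7 cells expressing LAP1 and is applied at 0.3 µg/mL; score merges spot fluorescence near 667 nm with signal-to-noise over triplicate slides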
Sam68 (KHDRBS1) = assay: compounds binding KHDRBS1 protein – biochemical, small-molecule microarray, 635 nm fluorescence, primary screen (AID 1125); conditions: higher = more signal;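 note: score merges 667 nm channel intensity with signal to noise over triplicate slides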
[7] = test system: Chordin-like protein 2 (CHRDL2); assay: compounds binding chordin-like 2 – biochemical, small-molecule microarray, 635 nm fluorescence, primary screen (AID 1126); conditions: fluorescence 635 nm, higher = more signal;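 note: printed compound slides probed with Chrdl2 protein at 4 µg/mL for 1 h at 4 C; score merges 667 nm emission intensity with signal to noise over three replicate slides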
[8] = biological target: Concanavalin-A (Canavalia ensiformis) (UniProt P02866); assay: compounds binding concanavalin A lectin – biochemical, small-molecule microarray, Alexa647 label, 635 nm, artefact control for SMM control protein annotation, primary screen (AID 1127); conditions: ConA-A647 binding fluorescence, higher = more signal;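 note: z combines 667 nm emission intensity with signal-to-noise across three replicate slides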
Sequence of Concanavalin-A (Canavalia ensiformis) (P02866 whole entry, looked up): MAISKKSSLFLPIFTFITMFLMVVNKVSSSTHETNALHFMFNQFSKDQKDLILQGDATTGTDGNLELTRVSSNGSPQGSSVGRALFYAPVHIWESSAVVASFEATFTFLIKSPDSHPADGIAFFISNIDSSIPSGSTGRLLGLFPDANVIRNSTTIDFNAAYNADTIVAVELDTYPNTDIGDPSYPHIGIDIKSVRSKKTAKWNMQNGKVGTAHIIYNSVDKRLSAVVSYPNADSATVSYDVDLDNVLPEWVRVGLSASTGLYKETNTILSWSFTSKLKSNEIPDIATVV

| Compound | composite z-score (Albumin (Bos taurus)) | composite Z-score [1] | composite z-score [2] | composite z-score [3] | composite z-score [4] | composite z-score [5] | composite z-score [6] | composite z-score (Sam68 (KHDRBS1)) | composite z-score [7] | composite z-score [8] |
| --- | --- | --- | --- | --- | --- | --- | --- | --- | --- | --- |
| [N-]=[N+]=NCc1ccccc1C[C@]1(C(=O)N2CCOCC2)COC(c2ccc(OCCCO)cc2)=N1 | 0.754 | -0.592 (inactive) | 0.139 | 0.126 | 0.71 | 0.969 | 0.262 | 1.22 | -0.202 | 0.468 |
| CC(C)[C@H]1NC(=O)[C@@]23C(=O)N[C@@H](Cc4ccccc4)C2[C@H](C)[C@@]2(C)O[C@H]2C3/C=C/CCC/C=C/CNC(=O)[C@H](Cc2ccccc2)NC1=O (stereo not given in full) | 0.347 | -0.0159 (inactive) | -0.213 | -0.131 | 0.427 | 0.892 | -0.0328 | 0.86 | 0.213 | -0.464 |
| C=CC[C@H](OC(=O)Nc1ccc(SC)cc1)c1ccc(OCCO)cc1 | -0.0497 | 0.154 (inactive) | -0.0321 | -0.0996 | 0.655 | -0.365 | 0.656 | -1.12 | 0.0241 | -0.32 |
| CC(=O)NCCCC[C@@H]1NC(=O)[C@@H]2C[C@H](C(=O)NCCCCCCN)[C@H](c3cccc(OCCO)c3)N2C1=O | 0.851 | 0.801 (inactive) | -0.0682 | -0.149 | 0.779 | 1.72 | 1.89 | 1.12 | -0.878 | 1.12 |
| CC(C)[C@H]1NC(=O)[C@@]23C(=O)N[C@@H](Cc4ccccc4)C2[C@H](C)[C@@]2(C)O[C@H]2C3/C=C/C/C=C\CNC(=O)[C@H](Cc2ccccc2)NC1=O (stereo not given in full) | 0.347 | 0.167 (inactive) | 0.204 | -0.19 | 0.318 | 0.836 | 0.582 | 1.29 | 0.908 | 0.273 |
| COc1cc2c(cc1OC)CN(C(=O)[C@@H]1[C@H]3C(=O)O[C@H](c4ccccc4)[C@H](c4ccccc4)N3[C@H](c3ccc(O)cc3)[C@@]13C(=O)Nc1ccc(C#CCCO)cc13)CC2 | 0.571 | 0.37 (inactive) | -0.0699 | -0.113 | 0.606 | 1.08 | 0.78 | 1.13 | 0.481 | 0.754 |
| COc1ccc(C#Cc2ccc3c(c2)[C@]2(C(=O)N3)[C@H](C(=O)N3CCCCCCC3)[C@H]3C(=O)O[C@H](c4ccccc4)[C@H](c4ccccc4)N3[C@@H]2c2ccc(O)cc2)cc1 | 0.796 | 4.74 (inactive) | 0.888 | 0.0488 | 0.594 | 2.9 | 1.25 | 1.3 | 0.573 | 0.977 |
| Cc1ccc(S[C@]2(C(=O)NC(C)C)CC(=O)N(C(C)C)[C@@H]2c2ccc(CO)cc2I)cc1 | 0.41 | -0.283 (inactive) | -0.0647 | -0.0686 | 0.326 | 1.32 | 0.366 | 1.12 | -0.598 | -0.0097 |
| COc1ccc([Si](C)(C)[C@@H]2[C@@H](CCn3cc([C@H](O)c4ccccc4)nn3)O[C@]3(C(=O)N(Cc4cccc(N5C(=O)c6cccc7cccc5c67)c4)c4ccccc43)[C@H]2C)cc1 | 0.371 | 0.0425 (inactive) | -0.157 | -0.155 | 0.405 | 0.992 | -0.64 | 0.173 | -1.09 | 0.234 |
| COC(=O)C1=CC(CCCO)=CC(c2ccc(CN3CCCC3)cc2)N(Cc2cc3c(cc2Br)OCO3)C=C1C(=O)OC (stereo not given) | 1.04 | 0.339 (inactive) | 0.477 | 0.135 | 0.705 | 1.76 | 0.672 | 1.3 | -0.384 | 0.701 |
| COCCOC(=O)N1C(=O)[C@@]2(c3cc(C#CCNC(N)=O)ccc31)[C@H](c1ccc(O)cc1)N1[C@H](c3ccccc3)[C@H](c3ccccc3)OC(=O)[C@H]1[C@@H]2C(N)=O | -0.864 | -1.03 (inactive) | -0.443 | -0.198 | -0.394 | -0.157 | -0.38 | -0.344 | -1.52 | -1.03 |
| CS(=O)(=O)CCOC(=O)C1=CC(CCCO)=CC(C2CC2)N(Cc2cccc(OC(F)(F)F)c2)C=C1C(=O)OCCS(C)(=O)=O (stereo not given) | 0.42 | 3.23 (inactive) | 0.0311 | -0.133 | 0.751 | 1.16 | -0.0318 | 1.33 | -0.316 | 0.244 |
| CC(C)N1CC=CC23O[C@@H]4/C=C\CCCOC(=O)C4[C@H]2C(=O)N(CCCCCCO)[C@@H]3C1=O (stereo not given in full) | -0.616 | 0.379 (inactive) | -0.277 | -0.0895 | 0.938 | 1.28 | 1.14 | 0.223 | -1.26 | -1.02 |
| C=C(COC)/C(=C/C[C@H](OC(C)=O)c1cccc(OCCO)c1)c1cnc2ccccc2c1 | 0.497 | 0.0575 (inactive) | 0.0556 | -0.0817 | 0.917 | 0.109 | 0.267 | 1.24 | 1.35 | 1.05 |
| COCC(=C=CC[C@@H](O)c1ccc(OCCO)cc1)CCO | -0.201 | 1.21 (inactive) | -0.17 | -0.0859 | 0.838 | 1.25 | 0.83 | 0.847 | 0.136 | -0.139 |
| COc1ccc([Si](C)(C)[C@@H]2[C@@H](CC(=O)N3Cc4ccccc4C[C@H]3CO)O[C@]3(C(=O)N(c4ccccc4)c4ccccc43)[C@H]2C)cc1 | -0.104 | 8.06 (active) | 0.146 | 0.0018 | 0.429 | 1.21 | 0.339 | 1.3 | 0.943 | 0.869 |
| CCOC(=O)C1=C[C@@H](C(C)(C)C)N(S(=O)(=O)c2ccc(C)cc2)[C@H]1c1ccccc1 | 0.907 | 0.265 (inactive) | 0.176 | -0.0836 | 0.343 | 0.29 | 0.931 | 1.31 | -0.196 | 0.94 |
| C[C@@H]1ON(c2ccc(I)cc2)[C@H](c2ccc(OC(=O)OC(C)(C)C)cc2)[C@H]1C(=O)N1C(=O)OC[C@H]1Cc1ccccc1 | 0.578 | 0.0054 (inactive) | -0.0043 | -0.14 | 0.574 | 0.527 | -0.36 | 1.15 | 0.376 | 1.09 |
| C=CCC(OC(C)=O)[C@@H]1[C@@H](N(Cc2ccc(-c3cccc(C(F)(F)F)c3)o2)C(=O)c2cccc3ccccc23)c2cc(OCCCO)ccc2N1C(=O)Cc1ccc(OC)cc1 (stereo not given in full) | 0.311 | -0.0798 (inactive) | -0.027 | -0.151 | 0.149 | 0.428 | 0.0827 | -0.323 | 0.0616 | -0.422 |
| COc1ccc(C(=O)Nc2cccc(CN3C(=O)[C@@]4(O[C@@H](CC(=O)N(CCO)Cc5ccccc5)[C@H]([Si](C)(C)c5ccc(OC)cc5)[C@H]4C)c4ccccc43)c2)cc1 | 0.441 | 0.799 (inactive) | -0.122 | -0.0868 | 0.56 | 1.56 | 0.229 | 1.19 | 0.351 | 0.601 |
| O=C1C2C=CC(C(O)c3ccco3)N(Nc3ccccc3)C2C(=O)N1c1ccccc1 (stereo not given) | 0.507 | 0.0089 (inactive) | -0.153 | -0.141 | 0.757 | 0.467 | -0.102 | -0.161 | -0.727 | -0.222 |
| CO[C@H]1O[C@H](CO)[C@@H](OC(=O)Nc2cccc(F)c2)[C@H](OC(=O)Nc2ccccc2-c2ccccc2)[C@H]1OC(=O)Nc1ccccc1-c1ccccc1 | -0.8 | 0.55 (inactive) | 0.206 | -0.0226 | 0.577 | 2.33 | 0.57 | 1.3 | 0.484 | 0.924 |
| CCOC(=O)C[C@H]1[C@H](OC(=O)c2ccc(-c3ccccc3)cc2)[C@@H](NC(=O)Cc2ccc(OC)cc2)c2cc(OCCCO)ccc2N1C(=O)Cc1ccc(OC)cc1 | 0.793 | -0.263 (inactive) | -0.0647 | -0.112 | -0.0866 | 0.584 | 0.234 | 0.496 | -0.565 | -0.0542 |
| COC(=O)c1c2oc(c1C(=O)OC)C(=O)N1CCC[C@H]1Cn1nncc1CN(Cc1ccccc1)C(=O)N[C@H](CO)CC2 | 0.333 | 0.316 (inactive) | -0.134 | -0.164 | 0.75 | 0.214 | 0.832 | 0.626 | -0.581 | 0.125 |
| CCOC(=O)C[C@H]1[C@H](OC(=O)c2ccccc2-c2ccccc2)[C@@H](NC(=O)c2ccccc2)c2cc(OCCCO)ccc2N1C(=O)c1ccccc1 | 0.505 | -0.383 (inactive) | -0.0647 | -0.019 | 0.666 | 0.677 | 0.513 | 0.42 | 0.116 | 0.178 |
| C=CCNC(=O)[C@@H]1[C@H]2C(=O)O[C@H](c3ccccc3)[C@H](c3ccccc3)N2[C@H](c2ccc(O)cc2)[C@@]12C(=O)Nc1ccc(C#CCC(C(=O)OC)C(=O)OC)cc12 | 0.0825 | -0.136 (inactive) | -0.0647 | -0.0907 | 0.336 | 1.52 | 0.123 | 1.33 | 0.231 | 0.933 |
| CO[C@H]1O[C@H](CO)[C@@H](OC(=O)Nc2ccc(C#N)cc2)[C@@H]2OC(=O)[C@H](Cc3cccc(Br)c3)C/C=C/C[C@@H](Cc3cccc(Br)c3)C(=O)O[C@@H]12 | 0.348 | 0.656 (inactive) | 0.0935 | -0.0711 | 0.26 | 0.913 | 0.23 | 0.697 | 0.116 | 0.384 |
| COc1ccc([Si](C)(C)[C@H]2[C@H](CCO)O[C@@]3(C(=O)N(Cc4ccccc4)c4ccc(N5CCOC5=O)cc43)[C@@H]2C)cc1 | 0.711 | -0.326 (inactive) | 0.0311 | -0.149 | 0.299 | 0.644 | -0.174 | 0.832 | 0.524 | 1.15 |
